# Assay results: PubChem BioAssay AID1345085 (National Center for Advancing Translational Sciences (NCATS), 2018)
# Inconclusive results are not listed. Calls of active or inactive are those of the source. Calls come from the whole dose curve; as a rule, active = well fitted cell-killing curve with a large enough effect; inconclusive = small, poorly fitted or top-dose-only effect, or effect the other way; inactive = no such curve, though single readings can be large or run the other way.
# System: HeLa
# Experiment: Confirmatory qHTS for gynecologic anti-cancer compounds from libraries of approved drugs and bioactive compounds; note: nearly all actives have a fitted effect of over 55% in size
# Details: gynecologic cancer cell panel viability, ATPlite luminescence, 48 h; series mostly up to 57.6 µM
# Outline: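 1,000 cells/well; 16 h pre-incubation 37 C, 5% CO2; pin-transferred cpd in DMSO, 11 conc (1:3), 57.5 uM–0.977 nM; 48 h; ATPlite, 15 min RT; luminescence → IC50.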
# Potency is the fitted concentration of half-maximal effect.
row,Compound,Potency
1,C=C(C)[C@H]1Cc2c(ccc3c2O[C@@H]2COc4cc(OC)c(OC)cc4[C@@H]2C3=O)O1,243 nM (active)
2,C/C=C(/C)C(=O)O[C@H]1C(C)=C2[C@H]([C@@H]1OC(=O)CCCCCCC)[C@@](C)(OC(C)=O)C[C@H](OC(=O)CCC)[C@@]1(O)[C@H]2OC(=O)[C@@]1(C)O,61.1 nM (active)
3,Cc1sc2c(c1C)C(c1ccc(Cl)cc1)=NC(CC(=O)OC(C)(C)C)c1nnc(C)n1-2 (stereo not drawn),769 nM (active)
4,CCNC(=O)C[C@@H]1N=C(c2ccc(Cl)cc2)c2cc(OC)ccc2-n2c(C)nnc21,1530 nM (active)
5,CCC(=O)O[C@H]1CC[C@H]2[C@@H]3CCC4=CC(=O)CC[C@]4(C)[C@H]3CC[C@]12C,4320 nM (active)
6,C[C@]12CC[C@H]3[C@@H](CCC4=CC(=O)CC[C@@H]43)[C@@H]1CC[C@@H]2OC(=O)CCc1ccccc1,2730 nM (active)
7,O=C(O)Cc1ccccc1,inactive
8,C[C@H]1CCC/C=C/C2C[C@H](O)C[C@H]2[C@H](O)/C=C/C(=O)O1 (stereo partly drawn),172 nM (active)
